# Screens from PubChem BioAssay.
# Sfp PPTase inh: inhibitors of Bacillus subtilis Sfp phosphopantetheinyl transferase | Biochemical Sfp PPTase activity, qHTS | Potency, µM, for inactives: largest response in the series, negative = inhibition, most hits filed as inhibitors | actives 3.5% (n = 310,000);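 note: the enzyme is Sfp with the accession as filed and its product quenches rhodamine fluorescence; 0% = enzyme reaction without inhibitor and -100% = no enzyme wells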
#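 Reaction rates are the 30-min fluorescence difference (ex 525, em 598 nm) in wells containing 15 nM Sfp, 5 uM rhodamine-CoA and 12.5 uM BHQ-2-YbbR at pH 7.6 with 10 mM MgCl2.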
# L3MBTL1 block: inhibitors of human L3MBTL1 | Q9Y468 | Potency, µM (top dose mostly 57.1 µM), inactives show at the highest dose activity, negative = inhibition, hits mostly inhibitors | AlphaScreen L3MBTL1–H3K9me1 peptide binding | actives 0.66% (n = 230,000) | AID 485360; note: % is set by controls: 0 for no effect and ±100 for the full control effect; nearly all actives have a fitted effect of over 60% in size
#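 Read-out is AlphaScreen signal from streptavidin donor and nickel chelate acceptor beads (10 ug/mL final each) bridging L3MBTL1 (50 nM) and biotinylated K9-monomethylated H3(1-15) peptide (75 nM), after 30 min compound exposure at room temperature.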
# BAZ2B block: inhibitors of human BAZ2B bromodomain; actives 4.4% (n = 360,000); AlphaScreen BAZ2B-H3K14Ac peptide displacement; Q9UIF8; AID 504333; Potency, µM (top dose mostly 114 µM), for the others: at the top dose activity change, negative = inhibition, usual class: inhibitors; note: % is set by controls: 0 for no effect and ±100 for the full control effect; nearly all actives have a fitted effect of over 60% in size
#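 BAZ2B 50 nM plus b-H3(5-23)K14Ac 50 nM, PBS pH 7.4/0.01% Tween-20, 30 min RT; compound added (max 110 uM), 30 min RT; streptavidin donor/Ni-chelate acceptor beads 10 ug/mL final, 20 min dark; AlphaScreen read.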
# G9a inh: blocks human histone lysine methyltransferase G9a. G9a H3K9 monomethylation, AlphaScreen, 2 h. Q96KQ7. Potency, µM (series often up to 102 µM), without a hit: at the top dose activity, negative = inhibition, most hits filed as inhibitors. actives 8.8% (n = 350,000); note: % is set by controls: 0 for no effect and ±100 for the full control effect; nearly all actives have a fitted effect of over 75% in size
# Target sequence (Q96KQ7 913-1193 limits assumed): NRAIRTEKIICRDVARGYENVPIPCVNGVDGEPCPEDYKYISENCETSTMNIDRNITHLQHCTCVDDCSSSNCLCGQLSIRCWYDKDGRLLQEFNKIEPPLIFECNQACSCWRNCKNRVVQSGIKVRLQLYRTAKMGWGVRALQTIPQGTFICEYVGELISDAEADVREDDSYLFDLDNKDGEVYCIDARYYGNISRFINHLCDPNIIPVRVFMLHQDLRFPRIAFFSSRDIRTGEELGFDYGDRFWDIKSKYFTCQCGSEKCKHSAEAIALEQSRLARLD
#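 Step 1: enzyme (final 20 nM) with compound, 15 min RT. Step 2: substrate peptide 500 nM and SAM 20 uM, 2 h RT. Step 3: anti-H3K9me1 antibody and AlphaScreen beads, 10 min, then plate read.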
# HP1b chromo inh: HP1-beta chromodomain-methylated histone interaction inhibition. actives 0.56% (n = 390,000). P83916. AlphaScreen HP1-beta / biotin-H3K9me3 peptide binding. Potency, µM (series often up to 114 µM), without a hit: at the highest dose activity change, negative = inhibition, most hits filed as inhibitors. AID 540317; note: nearly all actives have a fitted effect of over 70% in size
# Target sequence (P83916 whole entry, looked up): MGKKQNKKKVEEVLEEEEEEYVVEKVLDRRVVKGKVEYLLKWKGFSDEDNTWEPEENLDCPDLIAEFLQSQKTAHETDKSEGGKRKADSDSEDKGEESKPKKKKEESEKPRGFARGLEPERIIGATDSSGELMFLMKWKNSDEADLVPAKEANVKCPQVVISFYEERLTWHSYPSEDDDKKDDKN
#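 AlphaScreen: HP1-beta (50 nM) preformed 30 min with biotin-H3(1-18)K9me3 peptide (50 nM) in PBS pH 7.4, 0.01% Tween-20. Compound added for 30 min at RT, then streptavidin donor/nickel chelate acceptor beads (10 ug/mL) for 30 min.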
# JMJD2A Tudor: inhibitors of human JMJD2A Tudor domain. O75164. AlphaScreen JMJD2A-Tudor / H3K4me3 peptide binding. Potency, µM (series often up to 114 µM), for the others: at the highest dose activity change, negative = inhibition, actives largely listed as inhibitors. actives 4.4% (n = 390,000); note: % is set by controls: 0 for no effect and ±100 for the full control effect; nearly all actives have a fitted effect of over 50% in size
# Starred values were filed as active, the others as inactive; ? = inconclusive; . = no result given; ! = not active in a repeat; [ ] = dose if it differs, or a comment. Most compounds without a hit are left out; they make up all but 12% or so of the library. Calls come from the whole dose curve; as a rule, active = well fitted curve in the direction sought with a large enough effect; inconclusive = small, poorly fitted or top-dose-only effect, or another doubt; inactive = no such curve, though single readings can be large; an effect the other way counts as inactive or inconclusive. Potency is the fitted concentration of half-maximal effect.
SMILES,Sfp PPTase inh,L3MBTL1 block,BAZ2B block,G9a inh,HP1b chromo inh,JMJD2A Tudor
CC(C)(C)c1ccc(C(=O)NCC(c2cccnc2)N2CCc3ccccc3C2)cc1 (centres undefined),.,.,3.2µM*,?,?,?
O=C(O)CCCC(=O)Nc1ccc(OCc2nc3ccccc3s2)cc1,8.9µM*,1%,?,3.2µM*,?,?
CS(=O)(=O)N1CCN(c2ccc(NC(=S)NC(=O)c3cccs3)cc2)CC1,8%,12%,5%,.,21%,-16%
Oc1ccc2ccccc2c1CNc1ccccc1,.,.,.,.,-28%[57 µM],?
COC(=O)C1=C(C(=O)OC)[C@@H]2N(C)c3ccccc3[C@@]23C[C@@H](C(=O)OC)N(S(=O)(=O)c2ccc(OC)cc2)C3=N1,-9%,.,.,.,.,.
CCn1c(C)nc2cc(C(=O)NNC(=O)c3ccc(C)cc3)ccc21,.,6%,9%,30%[2.33 µM],41%,4%
CCCn1c(N)c(N(CCOC)C(=O)c2ccc(C#N)cc2)c(=O)[nH]c1=O,9%,.,-9%,71µM*,27%,5%
Cc1cc(/C=C(\C#N)c2nnc(N3CCOCC3)n2-c2ccccc2)c(C)n1-c1ccccc1,-14%,-9%,50µM*,?,.,.
CCOC(=O)N1CCN(C(=O)c2ccc3c(=O)n(-c4ccccc4F)c(=S)[nH]c3c2)CC1,-9%,7%,-15%,50µM*,77%,-12%
CCN(CC)C(=O)Cn1cc(SCC(=O)Nc2cccc(F)c2)c2ccccc21,.,.,-4%,5%[59 µM],57%,-17%
CN=c1scc(-c2cccs2)n1/N=C/c1ccc(O)c(O)c1O,11µM*,14µM*,25µM*,7.9µM*,5µM*,25µM*
Cn1cc(S(=O)(=O)c2ccccc2)c(=O)c2cc(F)c(N3CCCCCC3)cc21,.,.,2%,-14%[59 µM],22%,4%
COCCNCCCOc1ccc(Cl)cc1Br,-7%,7%,50µM*,11µM*,?,7.9µM*
COCCCN1C(=O)C(=O)/C(=C(/O)c2ccc(OC(C)C)cc2)C1c1ccncc1 (centres undefined),14%,0%,?,45µM*,29%,-21%
COC(=O)c1cc(Br)c(=O)n(CCN2CCCC2)c1,-7%,-1%,-2%[57.1 µM],50µM*,42%,-20%
O=C(CSc1nnc(NC(=O)c2c(F)cccc2F)s1)NCC1CCCO1 (centres undefined),.,-1%,11%,20µM*,42%,-1%
CC(=O)C1=C(C)NC(SCC(=O)c2cc(Cl)ccc2Cl)=C(C#N)C1c1ccco1 (centres undefined),35µM*,-9%,2%,32µM*,-3%,?
COc1ccc(N2CCN(Cc3nc(Cc4cccc(F)c4)no3)C(C)C2)cc1 (centres undefined),5%,-4%,25µM*,.,?,50µM*
CCn1c(/C=C/N(C(C)=O)c2ccccc2)[n+](CC)c2ccc(Cl)cc21,22%,12%,?,79µM*,10%,-10%
Nc1c2c(nc3sc4c(c13)CCCC4)CCCCCC2,15%,4%,-2%,-5%[59 µM],22%,-25%
O=C(/C=C/c1ccccc1)c1ccccc1,?,2%,24%,-11%[59 µM],126%,143%
CO/N=C(/C(=O)NC1C(=O)N2C(C(=O)O)=C(COC(N)=O)CSC12)c1ccco1 (centres undefined),-27%,.,.,-3%[2.33 µM],.,.
CCCCCCCCCCCCCC(=O)N[C@H](C)[C@@H](O)c1ccccc1,14%,.,.,17%[59 µM],.,.
O=C(COc1ccccc1Cl)N(Cc1ccco1)Cc1ccco1,.,.,-22%,-28%[59 µM],22%,-32%
O=S(=O)(c1ccccc1)N1CCC(N2CCCCCC2)CC1,-9%,6%,?,?,?,4µM*
SMILES,Sfp PPTase inh,L3MBTL1 block,BAZ2B block,G9a inh,HP1b chromo inh,JMJD2A Tudor
O=C(O)C1CCCNC1 (centres undefined),10%,4%,2%,-3%[59 µM],24%,-17%
Cc1cc2oc(C(=O)Nc3ccc(S(=O)(=O)Nc4ncccn4)cc3)cc(=O)c2cc1C,.,.,-10%,-17%[59 µM],-3%,-14%
CCCN(CCC)C(=O)C1CCCN1S(=O)(=O)c1cccc2nsnc12 (centres undefined),1%,.,-12%,34%,24%,-8%[11.4 µM]
CCCSC1=N/C(=C\C=C\c2ccco2)C(=O)S1,32µM*,5.6µM*,11µM*,14µM*,35µM*,16µM*
CCc1ccc(-n2nc3cc(C)c(N)cc3n2)cc1,56µM*,8%,32µM*,1.1µM*,-2%,89µM*
O=[N+]([O-])c1cc(-c2nc(-c3ccccc3)no2)ccc1N1CCCCC1,.,.,5%,-48%[59 µM],48%,-3%
Oc1ccc(CCc2n[nH]c(=S)n2-c2ccc(F)cc2)cc1,5%,7%,-15%,6.3µM*,17%,25µM*
O=C(Nc1cccc(Cl)c1Cl)c1cc(S(=O)(=O)N2CCCCC2)ccc1F,.,.,5%,2%[59 µM],11%,-11%
CC(CC(=O)Nc1cccnc1)c1ccccc1 (centres undefined),13%,0%,-9%,4%,16%,-9%
Cc1ccc(C(=O)NCC(=O)O)o1,8%,4%,-11%,-10%,39%,-4%
Cc1cccc(OCCCC(=O)Nc2ccc(Br)cc2)c1,12%,32%,11%,9%,52%,18%
COc1ccc2nc(NC(=O)CSc3nc(C)cc(C)n3)sc2c1,-5%,.,0%,?,30%,-27%
CCOc1ccccc1NC(=O)C(C)Sc1nc(-c2ccccc2)c(C#N)c(=O)[nH]1 (centres undefined),.,.,-24%,-23%[59 µM],12%,-27%
CN(C)c1ccc(C2Nc3cccc4cccc(c34)N2)cc1,-25%,.,?,40µM*,?,?
C#CCOCCOCCOCCNc1nc(N2CCN(C(=O)CCCCCCCCCCNC(=O)[C@@H](CCSC)n3cc(CCO)nn3)CC2)nc(N2CCN(C(=O)CCCCCCCCCCNC(=O)[C@@H]([C@H](C)O)n3cc(C)nn3)CC2)n1,.,-3%,?,-4%[2.33 µM],46%,-15%
CN1CCc2c(c3cnc4cc(Cl)ccc4c3n2C)C1,.,.,.,.,7%[57 µM],-12%[57.1 µM]
C=C(CN(C)C)C(=O)c1cc(C)ccc1C,.,.,.,.,35µM*,89µM*
CC1=C(C#N)C(=O)NC(=O)/C1=C\c1ccc(-c2ccc(C)cc2[N+](=O)[O-])o1,50µM*,25µM*,45µM*,18µM*,?,32µM*
